Several values for one entry are separate records, joined by “and”; a condition that tells them apart may be missing. Identical values can stand only once. Records with an inconclusive call do not appear. Entries that show only a call come without a potency. Activity calls are given as the source filed them. Calls come from the whole dose curve; as a rule, active = well fitted inhibition curve with a large enough effect in the repeat runs; inconclusive = weak or mixed curves; inactive = flat fitted curve, though single readings scatter.
Test: qHTS assay to identify small molecule HDAC inhibitors (AID 1259364); note: nearly all actives have a fitted effect of over 45% in size; for activity change, negative = inhibition: top concentration of the series differs between compounds
Settings: HCT-116 HDAC-Glo I/II luminescence, 2 h; series mostly up to 92.4 µM; activity change, negative = inhibition: at the top concentration
From the text: U.S. Tox21 Program National Center for Advancing Translational Sciences [NCATS] NIH Chemical Genomics Center [NCGC] U.S. Environmental Protection Agency [EPA] National Institutes of Environmental Health Sciences [NIEHS] National Toxicology Program [NTP] U.S. Food and Drug Administration [FDA] Tox21 Assay Overview: Histone deacetylases (HDACs) are a group of epigenetic enzymes that regulate gene expression by histone deacetylation. HDACs are capable of introducing epigenetic modifications and such aberrations contribute to the onset and progression of several human diseases, thus making HDACs a popular therapeutic target. For identifying endogenous class I/II HDAC inhibitors a homogenous, luminogenic HDAC I/II cell based assay was used to measure the relative activity of class I and II HDACs from cells. Wild type HCT-116 cells were used to screen Tox21 libraries for identifying class I/II HDAC inhibitors.
Tox21 Assay Protocol Summary: HCT-116 cells were dispensed at 1,500 per well in 5uL of culture medium into white solid bottom 1536-well plates (Greiner Bio-One, Monroe, NC) using a Multidrop Combi (Thermo Scientific, Waltham, MA) dispenser. The assay plates were incubated at 37 C and 5% CO2 for an overnight, and then 23nL of compounds dissolved in DMSO and positive control were transferred using a Pintool station (Wako, San Diego, CA). The assay plates were incubated at 37C and 5% CO2 for 2hr. After compound treatment, 4uL of HDAC-Glo reagent (Promega Corporation, Madison, WI) was added to each well of the assay plates using Flying Reagent Dispenser (FRD, Aurora Discovery, San Diego, CA) and incubated the assay plates at room temperature for 30min. The luminescence signal was quantified using a ViewLux plate reader (Perkin Elmer, Shelton, CT).
In the case of `Cc1ccc2c(c1N)C(=O)c1ccccc1C2=O`, the Potency is reported as 7.61 µM (active) and 9.69 µM (active).
For `Cc1ccccc1[N+](=O)[O-]`, the Potency was “inactive”.
For `Cc1ccc(OP(=O)(Oc2ccc(C)cc2)Oc2ccc(C)cc2)cc1`, the Potency was “inactive”.
With `N#CC(Br)Br` the Potency was “inactive”.
For `CCC(C)(c1ccc(O)cc1)c1ccc(O)cc1`, the Potency was “inactive”.
For `CC(C)(c1cc(Cl)c(O)c(Cl)c1)c1cc(Cl)c(O)c(Cl)c1`, the Potency was “inactive”.
For `CC(C)(OOC(C)(C)c1ccccc1)c1ccccc1`, the Potency was “inactive”.
For `Nc1ccc(Cl)c(Cl)c1`, the Potency was “inactive”.
In the case of `CCC(C)(C)c1ccc(O)cc1`, the Potency is reported as “inactive”.
In the case of `CCC(CC)Nc1c([N+](=O)[O-])cc(C)c(C)c1[N+](=O)[O-]`, the Potency is reported as “inactive”.
In the case of `O=C(NC(=O)c1c(F)cccc1F)Nc1ccc(Cl)cc1`, the Potency is reported as “inactive”.
With `O=Cc1ccco1` the Potency was “inactive”.
For `O=C1C=CC(=O)C=C1`, the Potency was “inactive”.
In the case of `c1ccc(N=Nc2ccccc2)cc1`, the Potency is reported as 30.6 µM (active).
In the case of `CC(C)(C)c1ccccc1O`, the Potency is reported as “inactive”.
With `c1ccc(-c2cccc(-c3ccccc3)c2)cc1` the Potency was “inactive”.
In the case of `CCOCN(C(=O)CCl)c1c(C)cccc1CC`, the Potency is reported as “inactive”.
With `CCOC(=O)C(C)OC(=O)c1cc(Oc2ccc(C(F)(F)F)cc2Cl)ccc1[N+](=O)[O-]` (stereo not given) the Potency was “inactive”.
With `N#CCCCl` the Potency was “inactive”.
For `c1nc[nH]n1`, the Potency was “inactive”.
In the case of `NC(=S)Nc1ccccc1`, the Potency is reported as “inactive”.
In the case of `CNC(=O)N(C)c1nnc(C(C)(C)C)s1`, the Potency is reported as 27.3 µM (active).
With `Nc1ccc(Cl)cc1N` the Potency was 19.3 µM (active).
For `COP(=S)(OC)Oc1cc(Cl)c(Cl)cc1Cl`, the Potency was “inactive”.
For `O=C(O)C(F)(F)C(F)(F)C(F)(F)C(F)(F)C(F)(F)C(F)(F)C(F)(F)F`, the Potency was “inactive”.
With `C=CC(=O)OCCO` the Potency was “inactive”.
In the case of `Nc1cccnc1`, the Potency is reported as “inactive”.
With `CCN(N=O)C(N)=O` the Potency was “inactive”.
With `Nc1ccncc1` the Potency was “inactive”.
In the case of `O=C(O)CC[N+](=O)[O-]`, the Potency is reported as “inactive”.
With `Nc1c(Cl)cc([N+](=O)[O-])cc1Cl` the Potency was “inactive”.
In the case of `N#Cc1cc(Br)c(O)c(Br)c1`, the Potency is reported as “inactive”.
For `O=[N+]([O-])c1cccc2ccccc12`, the Potency was “inactive”.
In the case of `S=C1NCCN1`, the Potency is reported as “inactive”.
In the case of `C=C(C)[C@H]1Cc2c(ccc3c2O[C@@H]2COc4cc(OC)c(OC)cc4[C@@H]2C3=O)O1`, the Potency is reported as “inactive”.
For `O=C(Nc1ccc(Br)cc1)c1cc(Br)cc(Br)c1O`, the Potency was 6.83 µM (active) and 6.11 µM (active) and 6.68 µM (active).
For `CCC(C)c1ccc(O)cc1` (stereo not given), the Potency was “inactive”.
In the case of `Cc1cc(Cl)ccc1OCCCC(=O)O`, the Potency is reported as “inactive”.
With `Oc1ccc(-c2ccccc2)cc1` the “activity change, negative = inhibition” value was -22.4% (inactive).
With `CC(C)NC(C)C` the “activity change, negative = inhibition” value was -2.87% [at 42.5 µM] (inactive).

From PubChem BioAssay (Tox21)
Potency is the fitted concentration of half-maximal effect.
